The list is not random: actives were taken first. Their share in the collection is about 12%.
Cl transport mod: modulates chloride dependent transport by human KCC2; KCC2 cells, thallium flux FluoZin-2 fluorescence; B-score of Tl+ flux slope (higher = more flux/activation; lower = inhibition) at 10 µM; 190,000 tested, 2.2% active; AID 1456;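 active means thallium flux slope and its plate-corrected score both differing from the plate sample mean at a set confidence after two filtering rounds, in either direction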;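 further: slope of fluorescence scaled to starting intensity during 10 to 20 s after thallium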
L major viab: Leishmania major promastigote growth inhibition | inhibition, % at 10 µM | AID 1063 | Leishmania major promastigotes, resazurin fluorescence viability | 200,000 tested, 9% active; in the data active means inhibition above about 50%;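 further: promastigotes grown with compound for 44 hours at 28 °C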
WT yeast gro inh: growth inhibition of WT yeast, mitochondrial fusion screen; 190,000 tested, 2.1% active; inhibition, % at 10 µM; mitochondrial fusion phenotypic screen, WT strain; in the data active means inhibition above about 58%; tested in S. cerevisiae
Ins promoter up: MIN6 insulin promoter up-regulation. MIN6 insulin promoter-GFP reporter, high-content imaging; stronger effect = higher value. z-score at 5 µM. 190,000 tested, 0.3% active;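 active means z-score above 3 at 5 µM with at least 500 cells counted in the well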
ROMK primary: modulates human ROMK potassium channel activity; Tet-inducible ROMK, thallium flux fluorescence; actives lie on both sides; 130,000 tested, 2% active; P48048; B-score at 10 µM; AID 1918;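 active means signal ratio slope over the read window, or its plate-corrected B-score, at least 3 SD from the plate mean, either direction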;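 further: B-score of the F/F0 ratio slope over 7 to 12 s after thallium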
Target sequence (P48048 whole entry, looked up): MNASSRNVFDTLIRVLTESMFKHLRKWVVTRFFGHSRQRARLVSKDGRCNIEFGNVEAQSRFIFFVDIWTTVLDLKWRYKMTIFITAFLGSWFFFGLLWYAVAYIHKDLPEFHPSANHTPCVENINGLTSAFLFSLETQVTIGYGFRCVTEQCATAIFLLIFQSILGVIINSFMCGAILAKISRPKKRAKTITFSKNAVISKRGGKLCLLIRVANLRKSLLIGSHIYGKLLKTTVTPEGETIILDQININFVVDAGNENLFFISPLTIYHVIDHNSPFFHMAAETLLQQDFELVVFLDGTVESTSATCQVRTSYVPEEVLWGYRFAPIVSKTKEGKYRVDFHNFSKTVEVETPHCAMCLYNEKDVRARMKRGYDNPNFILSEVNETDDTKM
INS promoter inh: TRM-6 insulin promoter activity inhibition. TRM-6 cells (human fetal islet line), insulin promoter-eGFP reporter, imaging; reporter expression induced with tamoxifen. AID 1273. inhibition, % at 2 µM. 130,000 tested, 0.9% active;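 active means inhibition above the mean plus 3 SD, with well images judged a real hit on visual review, cut at about 60% in these data, passing the limit was not always enough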
Numbers stand for hits; – = inactive; ? = inconclusive; · = no result shown.

SMILES	Cl transport mod	L major viab	WT yeast gro inh	Ins promoter up	ROMK primary	INS promoter inh
COc1ccc(-c2oc3ncnc(NCCCN4CCOCC4)c3c2-c2ccc(OC)cc2)cc1	–	75	–	–	–	·
O=C(Oc1ccnc2cc(Cl)ccc12)N1CCOCC1	–	–	–	–	·	–
CC(=O)Nc1ccc(NC(=O)COC(=O)c2c(C)nn(-c3ccccc3)c2C)cc1	–	67	–	–	·	–
CCOC(=O)N1CCC(Nc2cccc(SC)c2)CC1	–	96	–	–	·	–
S=C(Nc1cc(Cl)ccc1Cl)Nn1cnnc1	–	·	·	–	–	·
CC1=CN2C(=N)/C(=C/c3ccc([N+](=O)[O-])o3)C(=O)N=C2S1	–	–	86	·	·	·
COc1ccc(C(=O)/C=C/c2ccc(OC(=O)c3cc(OC)c(OC)c(OC)c3)cc2)cc1	–	65	–	–	·	–
Cn1c(=O)c([N+](=O)[O-])c(NCC(O)c2ccccc2)c2ccccc21 (centres undefined)	–	–	–	–	·	–
COc1cc(OC)cc(C(=O)N2CCC(n3c(C)nc4cc(F)ccc43)CC2)c1	–	–	68.7	–	–	·
Cc1nc2c(ccc3c([N+](=O)[O-])cccc32)c(C)c1C	–	–	–	–	–	–
O=C(NCCC1=CCCCC1)C(=O)NCC1OCCCN1S(=O)(=O)c1ccc(F)cc1 (centres undefined)	–	95.6	–	–	–	·
Cc1c(CCO)sc[n+]1CC(=O)OCCC12CC3CC(CC(C3)C1)C2	–	–	–	–	–	67
FC(F)(F)C(Oc1nc(NC2CCCCC2)nc(N2CCOCC2)n1)C(F)(F)F	–	81	–	–	–	·
Cc1ccc(N(CC(=O)NN=C2CCN(C)CC2)S(=O)(=O)c2ccccc2)c(C)c1	–	60	–	–	–	–
COC(=O)C1=C(O)CSC1=Nc1ccc(C)cc1	–	57.6	–	–	–	–
Cc1cccc(OCCOC(=O)Nc2ccccc2)c1	–	–	–	–	·	–
CC(C)c1ccc(C2CC(=O)c3cnc(N4CCc5ccccc5C4)nc3C2)cc1 (centres undefined)	–	–	58	–	·	–
CCCC(O)(CCC)C(=O)NN(C(=O)OC)c1ccccc1	–	–	–	–	·	·
CCC(C)C(NC(=O)OC(C)(C)C)C(=O)NC(CC(C)C)C(N)=O (centres undefined)	–	–	–	–	·	–
Cc1cccc(C(=O)N(NC(=O)Oc2ccccc2)C(C)(C)C)c1	–	–	–	–	–	–
Cn1c(=O)c2c(nc(N/N=C/c3ccc(OC(=O)c4ccco4)cc3)n2Cc2ccc(F)cc2)n(C)c1=O	–	–	–	–	·	·
CCOC(=O)N1CCN(Cc2cc(Cl)c3cccnc3c2O)CC1	–	100	–	–	–	·
CN(C1CCCCC1)S(=O)(=O)c1ccc(NC(=S)NC(=O)c2cccs2)cc1	17	–	·	·	·	–
CCOC(=O)c1cnc2c(OC)cccc2c1N1CCN(c2ccccc2OC)CC1	·	63	–	–	–	–
N/C(=N\c1nc2c(c(=O)[nH]1)CCC2)Nc1ccccc1	–	73	–	–	·	–
SMILES	Cl transport mod	L major viab	WT yeast gro inh	Ins promoter up	ROMK primary	INS promoter inh
Cn1c(=O)c2cc3ccc(Cl)cc3nc2n(C)c1=O	–	·	·	–	–	·
CCCCN1C(=O)Cc2c1nc(N)c1c(N)nc(N(CCC)CCC)c(C#N)c21	·	–	–	–	–	·
COc1cc(-c2cc(C(=O)NCCc3ccc(S(N)(=O)=O)cc3)c3ccccc3n2)cc(OC)c1OC	–	·	·	–	·	·
COc1ccccc1NC(=S)N1CCCc2ccccc21	–	–	–	–	–	?
COc1ccccc1-n1cnnc1SC(C)C(=O)Nc1ccc(NC(C)=O)cc1 (centres undefined)	–	–	–	–	–	·
COc1cc(/C=C2\SC(=O)N(CC(=O)Nc3cccc(C)c3)C2=O)cc([N+](=O)[O-])c1O	–	–	–	–	–	–
Cc1cc(=O)n2c(c1C#N)SC1CCCCC12O (centres undefined)	–	–	–	–	·	–
COC(=O)c1c(C)[nH]c(C(=O)/C=C/c2ccccc2)c1C	–	–	–	–	·	–
Cc1ccc2c(c1)cc(CN(Cc1cccs1)C(=O)c1ccco1)c1nnnn12	·	–	–	–	–	–
N#Cc1sc(NCc2ccccc2)nc1Cl	–	–	–	–	–	·
CC[C@@H](C)[C@@H](C(=O)N1CCN(C(=O)OC(C)(C)C)CC1)n1cc(CCCN=C(NC(=O)OC(C)(C)C)NC(=O)OC(C)(C)C)nn1	–	–	–	–	·	·
N#Cc1c(SCC(=O)O)nc(-c2ccccc2)c2c1CCCC2	–	–	–	–	·	–
Cc1noc(C)c1C(=O)Nc1nnc(CC(C)C)s1	–	·	·	–	·	·
O=C(NCC1COc2ccccc2O1)c1ccc(Cl)cc1 (centres undefined)	–	–	–	–	–	·
CC1=NNC(=O)/C1=C\c1cn(-c2ccccc2)nc1-c1cccs1	–	100	–	–	–	–
COC(=O)c1ccc2c(=O)n(-c3ccccc3)c(SCN3C(=O)c4ccccc4C3=O)nc2c1	–	–	–	–	·	–
Cc1ccc(Sc2ccc(NC(=O)CCl)cc2)c(C)c1	–	97	64	–	–	–
O=C(CCc1ccccc1)NC(=S)Nc1ccccc1Br	–	–	75	–	–	·
Cc1cc(NC(=O)CSc2nnc(-c3ccco3)n2Cc2ccco2)no1	–	–	–	–	–	–
COc1ccccc1-c1nnc2sc(COc3ccc(Cl)cc3Cl)nn12	–	–	–	–	–	–
COc1cc(/C=C/C(=O)Nc2cc(C(F)(F)F)ccc2Cl)cc(OC)c1OC	·	67	–	–	·	–
CN(C)CCCN(C(=O)CCOc1ccccc1)c1nc2ccc(F)cc2s1	–	93.1	–	–	–	–
O=C(c1nc2ncccn2n1)N1CCc2ccccc2C1	–	91	–	–	·	–
CCOC(=O)N1CCN(C(=O)C(NC(=O)C2CCC(C)CC2)C(C)C)CC1 (centres undefined)	·	–	–	–	–	–
CCOC(=O)N1CCN(CC(=O)Nc2ccc([N+](=O)[O-])cc2C(=O)Nc2ccccc2F)CC1	–	75	–	–	·	–
SMILES	Cl transport mod	L major viab	WT yeast gro inh	Ins promoter up	ROMK primary	INS promoter inh
Cc1cc(NC(=O)CSc2nnc3c(C)cc4cc(C)c(C)cc4n23)no1	·	–	–	–	–	–
COc1ccc(S(=O)(=O)N2CCN(c3ccc4nnc(-c5ccc(F)cc5)n4n3)CC2)cc1	·	99	–	–	·	·
CCOC(=O)c1sc(-c2ccccc2)nc1C	–	–	–	–	–	·
C/C(Cl)=C\C[N+](C)(C)CC(=O)OCCc1ccccc1	–	·	·	–	–	·
CCCCOC(=O)Nc1nc(CC(=O)OCC)cs1	–	–	–	–	–	–
Cc1cc(C)cc(N(CCC(=O)O)S(=O)(=O)c2ccc(Cl)cc2)c1	–	–	–	–	·	·
O=C(N/N=C/c1ccc([N+](=O)[O-])o1)c1cc(-c2cccc(Br)c2)nc2ccccc12	–	100	–	–	·	·
CCCCc1c(C)nn(-c2nnc3c4ccccc4n(CC)c3n2)c1C	–	–	68	–	–	·

Compound activity: PubChem, several laboratories
